Compound activity: PubChem BioAssay, National Center for Advancing Translational Sciences (NCATS)
Rows were chosen to be rich in hits. Some 9.3% of all compounds tested hit in one or more screens of this group.
ELG1 genotox – induces genotoxicity in HEK293T cells with luciferase-tagged ELG1. HEK293T ELG1-luciferase reporter, luminescence, 16 h. Potency, µM (series often up to 46 µM), for the others: at the top dose activity change, positive = activation, actives largely listed as activators. actives 1.3% (n = 330,000). AID 504466; note: % of control where 0% means no effect; nearly all actives have a fitted effect of over 60% in size
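Reporter readout depends on ELG1 protein level, which increases with genetic stress. After 16 hr compound exposure at 37 °C, luciferase activity was quantified using ONE-Glo.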
SMN2 splice up – SMN2 splice variant enhancement; HEK293 SMN2-luciferase splicing reporter, luminescence, 30-36 h; Potency, µM (highest dose often 46.1 µM), without a hit: top-dose activity change, positive = activation, hits mostly activators; actives 2.8% (n = 210,000); note: % of control where 0% means no effect; nearly all actives have a fitted effect of over 55% in size
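HEK293 cells carry an SMN2 […]–luciferase reporter in which exon 7 inclusion puts luciferase in frame. Cells were plated 10-12 h before compound addition, then incubated 30-36 h at 37C. ONE-Glo luminescence was read; sodium butyrate at 4.5 mM final served as control.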
Rab9 promoter act – activators of Rab9 promoter. Huh7 Rab9 promoter-luciferase reporter, luminescence, 24 h. Potency, µM (doses to about 9.22 µM), for inactives: at the highest dose activation, negative = inhibition, most hits filed as activators. actives 2.8% (n = 320,000); note: % of control where 0% means no effect; nearly all actives have a fitted effect of over 60% in size
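Luminescence read-out: Huh7 cells stably expressing Rab9-luciferase, treated 24 h with compound at 37 °C, then lysed with luciferase reagent for 10 min at ambient before reading.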
FLuc modulator – firefly luciferase modulation, counter-screen for miR-21 project; purified FLuc, Km substrates, luminescence inhibition; AID 588342; Potency, µM (top dose mostly 57.5 µM), for inactives: top-dose activity change, negative = inhibition, actives largely listed as inhibitors; actives 6.9% (n = 360,000);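 note: plate controls were vehicle for no effect and reference inhibitor for full effect; nearly all actives have a fitted effect of over 55% in size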
Target sequence (P08659 whole entry, looked up): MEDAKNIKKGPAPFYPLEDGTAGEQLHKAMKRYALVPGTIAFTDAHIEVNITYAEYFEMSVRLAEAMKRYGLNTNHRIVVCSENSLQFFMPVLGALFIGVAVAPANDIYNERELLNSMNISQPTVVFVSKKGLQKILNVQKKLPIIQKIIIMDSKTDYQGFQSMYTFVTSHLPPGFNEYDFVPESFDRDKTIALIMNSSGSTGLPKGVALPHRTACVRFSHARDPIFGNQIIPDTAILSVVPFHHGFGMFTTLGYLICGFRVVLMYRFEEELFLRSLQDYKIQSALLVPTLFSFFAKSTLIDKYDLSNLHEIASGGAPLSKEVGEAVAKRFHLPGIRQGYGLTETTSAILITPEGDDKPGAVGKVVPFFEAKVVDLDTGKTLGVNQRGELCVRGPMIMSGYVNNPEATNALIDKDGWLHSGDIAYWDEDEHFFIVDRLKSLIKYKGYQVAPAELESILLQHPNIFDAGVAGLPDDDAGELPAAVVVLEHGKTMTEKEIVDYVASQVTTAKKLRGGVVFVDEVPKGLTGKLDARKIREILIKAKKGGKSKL
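Purified P. pyralis luciferase, 10 nM final, with Km-level 10 uM D-luciferin and 10 uM ATP in 50 mM Tris acetate pH 7.5, 10 mM Mg acetate, 0.01% Tween-20, 0.05% BSA; 6-point qHTS titration about 60 µM downward; luminescence read.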
ELG1 DNA repair – inhibitors of ELG1-dependent DNA repair in HEK293T cells | actives 2.3% (n = 330,000) | Potency, µM (series often up to 46.1 µM), inactives show at the top dose activity change, negative = inhibition, actives largely listed as inhibitors | HEK293T ELG1-luciferase reporter, luminescence, 16 h; DNA damage induced by 5-fluorouridine | AID 504467; note: % is set by controls: 0 for no effect and ±100 for the full control effect; nearly all actives have a fitted effect of over 55% in size
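Cells (2,000 per well) received 5-fluorouridine plus test compound or DMSO and were incubated 16 hr at 37 °C, 5% CO2. Luciferase activity was read by luminescence 30 min after ONE-Glo addition; signal suppression marked inhibition of damage-induced ELG1 function.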
NPC1 promoter act – activators of NPC1 promoter. Huh7 NPC1 promoter luciferase reporter, 24 h. Potency, µM (top dose mostly 9.22 µM), inactives show at the top dose activation, hits mostly activators. actives 2.4% (n = 320,000); note: % of control where 0% means no effect; nearly all actives have a fitted effect of over 60% in size
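Luciferase expression driven by the NPC1 promoter was measured in stably transfected Huh7 cells after a 24 h compound incubation, using a luciferase reagent and a luminescence read.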
* marks the source's active call; other numbers are inactive results; u = inconclusive; x = not tested or not shown; [ ] = another dose, or the depositor's remark. Calls come from the whole dose curve; as a rule, active = well fitted curve in the direction sought with a large enough effect; inconclusive = small, poorly fitted or top-dose-only effect, or another doubt; inactive = no such curve, though single readings can be large; an effect the other way counts as inactive or inconclusive. Potency is the fitted concentration of half-maximal effect.

SMILES | ELG1 genotox | SMN2 splice up | Rab9 promoter act | FLuc modulator | ELG1 DNA repair | NPC1 promoter act
CCOc1ccc(C(=O)Nc2nc(C)c(C(=O)OC)s2)cc1 | 21µM* | x | u | 0.76µM* | u | u
O=C(Nc1ccc(CSc2ccccc2)cc1)c1ccco1 | 7.3µM* | x | 4µM* | 2.7µM* | u | 2.8µM*
COc1ccc(CC(=O)NC(C)c2nnc(SCC(=O)Nc3ccccc3)n2C)cc1 (configuration not stated) | 0% | 6% | -17% | -2% | 2% | -6%
c1ccc(C2c3[nH]c4ccccc4c3CCN2Cc2cccn2-c2ccccn2)nc1 (configuration not stated) | -13% | x | -2% | -5% | -8% | 2%
CC(C)c1ccc(/C=N/Nc2cc(N3CCOCC3)nc(N3CCOCC3)n2)cc1 | -7% | -3% | -3% | 3% | u | 1%
CCOC(=O)Cc1csc(NC(=O)c2cc(C)c(C)s2)n1 | 0% | x | 23% | 8.5µM* | 8% | u
CCCCN1CCCc2cc(CN(CCCN3CCOCC3)C(=O)Nc3ccc(OCC)cc3)ccc21 | x | x | x | 4% | x | x
CC1CCCN(CCCNC(=O)c2ccc(N3CCCC3=O)cc2)C1 (configuration not stated) | 4% | x | 1% | 1% | u | 2%
COc1ccc(-c2cc(C(F)(F)F)nc(SCC(=O)Nc3sc4c(c3C#N)CCC4)n2)cc1 | -1% | -4% | -5% | 3% | u | -2%
COc1cc(NC(=S)N2CCN(C)CC2)cc(OC)c1 | 1% | x | 2% | -7% | 22% | 2%
COc1ccc(C(CC(=O)N2CCN(C)CC2)NC(=O)C(F)(F)F)cc1 (configuration not stated) | 1% | x | 1% | 2% | 0% | 0%
COc1ccc(C(=O)OCC(=O)c2ccc(Br)s2)c(OC)c1 | 15% | x | 2% | u | u | 0%
Cc1cc(/C=C2/C(=O)N(C)C(=S)N2C)c(C)n1C1CC1 | 18µM* | 13µM* | 2µM* | 3µM* | u | 2.8µM*
Cc1cc(C(=O)N/N=C/c2c(C)nn(-c3ccccc3)c2C)c(C)o1 | 8% | x | u | 21µM* | u | 22%
O=Cc1ccc(N2Cc3ccccc3C2)cc1 | u | x | 11% | 12µM* | u | -3%
CCCc1cc(=O)oc2cc(OCC(=O)Nc3ccccn3)ccc12 | 21µM* | x | u | 15µM* | u | 3.5µM*
Cc1ccc2nc(-c3cccc(N)c3)[nH]c2c1 | u | 2.2µM* | 1.6µM* | 0.95µM* | u | 0.79µM*
C=CCOc1ccc(/C=C2\N=C(C)OC2=O)cc1OC | 1% | x | -5% | u | -15% | 0%
COc1cc(-c2ccccc2)nc(N)n1 | 16µM* | 1% | 3.2µM* | u | u | u
CN(Cc1nc(-c2cccs2)no1)CC(O)c1ccccc1 (configuration not stated) | 8% | x | u | u | u | 15%
O=C(/C=C/c1ccccc1)NNC1=NS(=O)(=O)c2ccccc21 | 2% | x | 10% | 24µM* | 15% | -2%
Cn1c(=O)c2c(nc(N/N=C/c3ccc(OC(=O)c4ccco4)cc3)n2Cc2ccccc2Cl)n(C)c1=O | -13% | -23% | -7% | 0% | 16µM* | -4%
CNc1nc(-c2ccccc2)[n+](-c2ccc(C)cc2)s1 | 1% | x | 12% | 6.7µM* | -7% | 13%
O=c1cc(-c2ccccc2)oc2ccc(O)cc12 | 21µM* | x | 4µM* | 9.5µM* | u | 2.8µM*
Cc1ccc(-n2c(C)nn(CCOc3ccccc3)c2=O)cc1 | u | 11µM* | 3.2µM* | u | u | u
SMILES | ELG1 genotox | SMN2 splice up | Rab9 promoter act | FLuc modulator | ELG1 DNA repair | NPC1 promoter act
Fc1ccccc1NC(=S)Nc1ccc(Br)cc1 | 0% | x | 2% | u | -6% | -4%
O=C(O)CSCC(=O)Nc1ccc(C2CCCCC2)cc1 | x | -25% | x | 12µM* | x | x
O=C1/C(=C/c2ccccc2)CCCc2ccccc21 | u | -10% | 3% | 11µM* | u | 0%
c1ccc(-c2cnnc(N3CCCCC3)n2)cc1 | u | 29% | 1.4µM* | 11µM* | u | 2.5µM*
Cc1oc(-c2ccc(Cl)cc2)nc1CN1CCCC(C(=O)N2CCOCC2)C1 (configuration not stated) | -4% | x | -1% | -1% | 4% | 1%
COc1ccc2nc(N3C(=O)CC(Cc4ccc(Cl)cc4)C3=O)sc2c1 (configuration not stated) | 0% | 11% | 8% | -6% | 11% | -1%
CC(C)NC(=O)c1cc(-c2ccc(Br)cc2)on1 | u | 20µM* | 1.6µM* | 2.7µM* | u | 1.4µM*
COc1cc2[nH]c(=O)n(CCCCCC(=O)N3CC=C(c4ccccc4)CC3)c(=O)c2cc1OC | -38% | -14% | -4% | -19% | 8.2µM* | -5%
COc1ccc(C(=O)Nc2ccccc2C(=O)NC(Cc2ccc(O)cc2)C(=O)NNC(=O)c2ccncc2)cc1 (configuration not stated) | 2% | 29% | 13% | 12µM* | 12% | -1%
CCOC(=O)c1c(C)oc2nc(C)nc(NCCCN3CCN(c4ccccc4OC)CC3)c12 | x | x | x | -8% | x | x
Cc1cc(F)ccc1S(=O)(=O)Nc1ccccc1C(=O)Nc1ccccc1-c1nc2ccccc2[nH]1 | -17% | -93% | 1% | 3% | u | 0%
CC(=O)c1cc(NC(=O)c2cccc(C(F)(F)F)c2)c(=O)oc1C | 0% | 15% | 1% | -10% | 9% | 9%
Cc1ccc(N=C2c3ccccc3C(=O)C2[N+](=O)[O-])cc1C (configuration not stated) | 5% | 0% | 2% | u | 6% | 1%
COc1ccc(Oc2nc(SC)nc3ccccc23)cc1 | -6% | -85% | -1% | 4% | -11% | -6%
CC1CCN(CCc2nc3cc(NC(=O)Nc4ccccc4)ccc3n2C)CC1 | u | 23% | u | 17µM* | u | u
COc1ccccc1NC(=O)c1ccc(-c2ccccc2[N+](=O)[O-])o1 | -14% | 8% | u | 11µM* | u | u
